Results taken from PubChem BioAssay (NCATS).
Records with an inconclusive call do not appear. Active and inactive are the calls of the source. Calls follow the shape of the dose curve; as a rule, active = well fitted curve in the direction sought with a large enough effect; inconclusive = small, poorly fitted or top-dose-only effect, or another doubt; inactive = no such curve, though single readings can be large; an effect the other way counts as inactive or inconclusive.

Key:
[1] = biological target: ATP-dependent 6-phosphofructokinase (Trypanosoma brucei brucei) (UniProt O15648); assay: qHTS Assay to Find Inhibitors of T. brucei phosphofructokinase: hit validation (AID 492961);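 also: luminescence reports ADP formed as PFK phosphorylates fructose-6-phosphate with ATP; % is scaled to controls: 0 for no effect and ±100 for the full control effect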
Summary of the method: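 PFK 1.25 nM, F6P 0.5 mM, ATP 0.1 mM, MgCl2 5 mM, 0.1 M TEA pH 8.0, Tween20 0.01%, BSA 0.1%; 45 min RT. ADP-Glo two-step detection, luminescence. qHTS titration; curve fitting with curve-class categorization.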

[2] = biological target: Luciferin 4-monooxygenase (Photinus pyralis) (UniProt P08659); assay: Biochemical firefly luciferase enzyme assay for NPC (AID 624030);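 also: purified P. pyralis luciferase at 10 nM with luciferin and ATP substrate; 0% = DMSO and -100% = full luciferase inhibition by PTC124 control; nearly all actives have a fitted effect of over 70% in size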
Summary of the method: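 Counter-screen for direct inhibition of the luciferase enzyme by approved-drug library compounds, run at 10 nM enzyme in 50 mM Tris acetate (final). Luminescence was read within 5 min of enzyme-buffer addition and normalized to PTC124 versus DMSO (0%).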

[3] = qHTS profiling for inhibitors of Plasmodium falciparum proliferation (AID 504749); also: potency is read from the fitted curve at half-maximal effect;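 as to activity, negative = inhibition: 0% = DMSO vehicle and full inhibition = artemisinin control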; as to all read-outs here: nearly all actives have a fitted effect of over 60% in size; conditions: P. falciparum in erythrocytes, SYBR Green DNA, 72 h; for activity, negative = inhibition: at 28.7 µM (top of the series)
Summary of the method: (§1)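 P. falciparum-infected erythrocytes (0.3% parasitemia, 2.5% hematocrit final) were exposed to compounds for 72 h at 37 C in 5% CO2, then lysed with SYBR Green buffer overnight at room temperature; parasite DNA fluorescence was normalized to artemisinin and DMSO controls.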

ATS189 = assay: as above; conditions: P. falciparum in erythrocytes, SYBR Green DNA, 72 h; series mostly up to 28.7 µM
Summary of the method: as §1

C2A = assay: as above; conditions: P. falciparum in erythrocytes, SYBR Green DNA, 72 h; series mostly up to 28.7 µM
Summary of the method: as §1

CP191 = assay: as above; conditions: P. falciparum in erythrocytes, SYBR Green DNA, 72 h; series mostly up to 28.7 µM
Summary of the method: as §1

CP192 = assay: as above; conditions: P. falciparum in erythrocytes, SYBR Green DNA, 72 h; series mostly up to 28.7 µM
Summary of the method: as §1

CP201 = assay: as above; conditions: P. falciparum in erythrocytes, SYBR Green DNA, 72 h; series mostly up to 28.7 µM
Summary of the method: as §1

CP215 = assay: as above; conditions: P. falciparum in erythrocytes, SYBR Green DNA, 72 h; series mostly up to 28.7 µM
Summary of the method: as §1

CP237 = assay: as above; conditions: P. falciparum in erythrocytes, SYBR Green DNA, 72 h; series mostly up to 28.7 µM
Summary of the method: as §1

CP238 = assay: as above; conditions: P. falciparum in erythrocytes, SYBR Green DNA, 72 h; series mostly up to 28.7 µM
Summary of the method: as §1

CP268 = assay: as above; conditions: P. falciparum in erythrocytes, SYBR Green DNA, 72 h; series mostly up to 28.7 µM
Summary of the method: as §1

CP269 = assay: as above; conditions: P. falciparum in erythrocytes, SYBR Green DNA, 72 h; series mostly up to 28.7 µM
Summary of the method: as §1

CP286 = assay: as above; conditions: P. falciparum in erythrocytes, SYBR Green DNA, 72 h; series mostly up to 28.7 µM
Summary of the method: as §1

CP325 = assay: as above; conditions: P. falciparum in erythrocytes, SYBR Green DNA, 72 h; series mostly up to 28.7 µM
Summary of the method: as §1

CP329 = assay: as above; conditions: P. falciparum in erythrocytes, SYBR Green DNA, 72 h; series mostly up to 28.7 µM
Summary of the method: as §1

FAB9 = assay: as above; conditions: P. falciparum in erythrocytes, SYBR Green DNA, 72 h; series mostly up to 28.7 µM
Summary of the method: as §1

JCK = assay: as above; conditions: P. falciparum in erythrocytes, SYBR Green DNA, 72 h; series mostly up to 28.7 µM
Summary of the method: as §1

PC49 = assay: as above; conditions: P. falciparum in erythrocytes, SYBR Green DNA, 72 h; series mostly up to 28.7 µM
Summary of the method: as §1

[4] = biological target: Ubiquitin carboxyl-terminal hydrolase 1 (Homo sapiens) (UniProt O94782); assay: Inhibitors of USP1/UAF1: Pilot qHTS (AID 504865);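 also: rhodamine fluorescence freed from ubiquitin-rhodamine substrate followed over time; top concentration of the series differs between compounds; % is scaled to controls: 0 for no effect and ±100 for the full control effect; nearly all actives have a fitted effect of over 35% in size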
Summary of the method: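 Deubiquitinase activity followed as kinetic rhodamine fluorescence release from 150 nM Ub-Rho. 1 nM USP1/UAF1 with compound, after 15 min room-temperature preincubation, in HEPES pH 7.8 buffer containing TCEP, EDTA, BSA and Tween-20.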

ATP-dependent 6-phosphofructokinase (Trypanosoma brucei brucei), sequence (O15648 whole entry, looked up): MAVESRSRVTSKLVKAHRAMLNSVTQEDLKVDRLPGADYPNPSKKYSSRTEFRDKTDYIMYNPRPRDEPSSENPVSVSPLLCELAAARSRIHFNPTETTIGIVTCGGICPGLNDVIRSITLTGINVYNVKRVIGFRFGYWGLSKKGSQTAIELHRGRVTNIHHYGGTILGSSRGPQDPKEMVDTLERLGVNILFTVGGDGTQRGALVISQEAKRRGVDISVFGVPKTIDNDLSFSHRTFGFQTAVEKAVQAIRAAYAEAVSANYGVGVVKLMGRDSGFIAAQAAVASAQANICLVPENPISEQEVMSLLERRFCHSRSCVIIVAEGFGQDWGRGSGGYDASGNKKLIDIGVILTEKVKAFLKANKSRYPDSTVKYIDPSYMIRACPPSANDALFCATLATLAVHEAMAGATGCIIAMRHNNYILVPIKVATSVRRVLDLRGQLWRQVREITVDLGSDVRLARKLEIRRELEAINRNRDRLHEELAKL
Ubiquitin carboxyl-terminal hydrolase 1 (Homo sapiens), sequence (O94782 whole entry, looked up): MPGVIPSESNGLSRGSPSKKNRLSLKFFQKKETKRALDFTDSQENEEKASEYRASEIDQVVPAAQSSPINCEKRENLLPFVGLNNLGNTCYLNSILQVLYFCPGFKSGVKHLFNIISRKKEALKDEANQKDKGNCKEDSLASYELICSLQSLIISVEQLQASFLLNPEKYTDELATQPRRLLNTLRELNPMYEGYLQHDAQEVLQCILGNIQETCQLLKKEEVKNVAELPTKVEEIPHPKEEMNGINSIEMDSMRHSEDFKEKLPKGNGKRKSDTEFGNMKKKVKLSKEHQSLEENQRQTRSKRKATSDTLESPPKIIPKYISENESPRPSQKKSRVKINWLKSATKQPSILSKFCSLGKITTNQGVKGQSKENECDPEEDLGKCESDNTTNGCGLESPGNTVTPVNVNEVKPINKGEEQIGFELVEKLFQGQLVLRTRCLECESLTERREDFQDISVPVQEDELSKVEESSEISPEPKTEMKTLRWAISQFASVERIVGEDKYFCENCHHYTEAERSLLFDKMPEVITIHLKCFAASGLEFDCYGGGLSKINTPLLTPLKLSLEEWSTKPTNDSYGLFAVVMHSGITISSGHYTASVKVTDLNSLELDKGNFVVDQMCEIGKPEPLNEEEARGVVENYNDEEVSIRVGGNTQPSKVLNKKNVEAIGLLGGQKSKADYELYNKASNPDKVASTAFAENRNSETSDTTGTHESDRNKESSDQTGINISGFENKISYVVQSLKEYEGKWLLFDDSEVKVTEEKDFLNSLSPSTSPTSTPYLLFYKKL
Luciferin 4-monooxygenase (Photinus pyralis), sequence (P08659 whole entry, looked up): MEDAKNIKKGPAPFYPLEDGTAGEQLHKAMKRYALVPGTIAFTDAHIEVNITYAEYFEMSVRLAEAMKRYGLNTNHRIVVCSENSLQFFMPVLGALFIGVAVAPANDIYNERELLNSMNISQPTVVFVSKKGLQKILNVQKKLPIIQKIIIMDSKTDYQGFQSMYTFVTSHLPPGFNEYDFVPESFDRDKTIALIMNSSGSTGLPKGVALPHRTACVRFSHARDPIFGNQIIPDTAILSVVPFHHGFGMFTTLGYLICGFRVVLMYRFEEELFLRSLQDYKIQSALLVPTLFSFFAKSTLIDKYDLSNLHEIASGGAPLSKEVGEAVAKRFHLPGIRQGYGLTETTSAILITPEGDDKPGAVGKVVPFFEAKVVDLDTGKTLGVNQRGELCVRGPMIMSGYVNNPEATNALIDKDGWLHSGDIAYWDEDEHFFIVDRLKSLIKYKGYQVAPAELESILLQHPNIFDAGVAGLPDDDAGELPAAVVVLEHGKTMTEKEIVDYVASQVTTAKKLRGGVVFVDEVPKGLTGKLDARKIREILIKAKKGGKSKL

COC(C(=O)C(O)C(C)O)C1Cc2cc3cc(OC4CC(OC5CC(O)C(OC)C(C)O5)C(OC(C)=O)C(C)O4)c(C)c(O)c3c(O)c2C(=O)C1OC1CC(OC2CC(OC3CC(C)(O)C(OC(C)=O)C(C)O3)C(O)C(C)O2)C(O)C(C)O1 (stereo not given)
active: Potency ([3]; parasite line A) 708 nM | Potency ([3]; parasite line B) 1410 nM | Potency (ATS189) 1410 nM | Potency (C2A) 1780 nM | Potency (CP191) 1780 nM | Potency (CP192) 4260 nM | Potency (CP201) 15100 nM | Potency (CP215) 4260 nM | Potency (CP237) 89.1 nM | Potency (CP238) 1260 nM | Potency (CP268) 1900 nM | Potency (CP269) 1900 nM | Potency (CP286) 100 nM | Potency (CP325) 3380 nM | Potency (CP329) 3380 nM | Potency (FAB9) 2000 nM | Potency (JCK) 3980 nM | Potency (PC49) 2820 nM
inactive: outcome [1] | Potency [2]

CN(C)[C@@H](Cc1ccccc1)c1ccccc1
inactive: outcome [1] | Potency [4] | Potency [2] | activity, negative = inhibition ([3]; parasite line A) 6.12% | activity, negative = inhibition ([3]; parasite line B) 4.62% | Potency (ATS189) | Potency (C2A) | Potency (CP191) | Potency (CP192) | Potency (CP201) | Potency (CP215) | Potency (CP238) | Potency (CP268) | Potency (CP269) | Potency (CP286) | Potency (CP325) | Potency (CP329) | Potency (FAB9) | Potency (JCK) | Potency (PC49)
active: Potency (CP237) 8910 nM

CC(CO)NC(=O)C1C=C2c3cccc4[nH]cc(c34)CC2N(C)C1 (stereo not given)
inactive: Potency [4] | Potency [2] | activity, negative = inhibition ([3]; parasite line A) -10.6% | activity, negative = inhibition ([3]; parasite line B) -8.5% | Potency (ATS189) | Potency (C2A) | Potency (CP191) | Potency (CP192) | Potency (CP201) | Potency (CP215) | Potency (CP237) | Potency (CP238) | Potency (CP268) | Potency (CP269) | Potency (CP286) | Potency (CP325) | Potency (CP329) | Potency (FAB9) | Potency (JCK) | Potency (PC49)

O=[N+]([O-])OC1CO[C@H]2C(O[N+](=O)[O-])COC12 (stereo not given in full)
inactive: outcome [1] | Potency [4] | Potency [2] | activity, negative = inhibition ([3]; parasite line A) -2.15% | activity, negative = inhibition ([3]; parasite line B) 1.56% | Potency (ATS189) | Potency (C2A) | Potency (CP191) | Potency (CP192) | Potency (CP201) | Potency (CP237) | Potency (CP238) | Potency (CP268) | Potency (CP269) | Potency (CP286) | Potency (CP325) | Potency (CP329) | Potency (FAB9) | Potency (JCK) | Potency (PC49)

C=C1CC2C(CC[C@]3(C)C(=O)CCC23)[C@]2(C)C=CC(=O)C=C12 (stereo not given in full)
inactive: outcome [1] | Potency [4] | Potency [2] | activity, negative = inhibition ([3]; parasite line B) 0.0393% | Potency (ATS189) | Potency (C2A) | Potency (CP191) | Potency (CP192) | Potency (CP201) | Potency (CP215) | Potency (CP237) | Potency (CP238) | Potency (CP268) | Potency (CP269) | Potency (CP286) | Potency (CP325) | Potency (CP329) | Potency (FAB9) | Potency (JCK) | Potency (PC49)

CC(Cc1ccccc1)N(C)C (stereo not given)
inactive: outcome [1] | Potency [4] | Potency [2] | activity, negative = inhibition ([3]; parasite line A) 9.11% | activity, negative = inhibition ([3]; parasite line B) 11.3% | Potency (ATS189) | Potency (C2A) | Potency (CP191) | Potency (CP192) | Potency (CP201) | Potency (CP215) | Potency (CP237) | Potency (CP238) | Potency (CP269) | Potency (CP286) | Potency (CP325) | Potency (CP329) | Potency (FAB9) | Potency (JCK) | Potency (PC49)

CC12CCC3C4CCC(=O)C(O)=C4CCC3C1CCC2OC(=O)CCC1CCCC1 (stereo not given)
inactive: outcome [1] | Potency [4] | Potency [2] | activity, negative = inhibition ([3]; parasite line A) -6.44% | activity, negative = inhibition ([3]; parasite line B) -4.5% | Potency (ATS189) | Potency (C2A) | Potency (CP191) | Potency (CP192) | Potency (CP201) | Potency (CP215) | Potency (CP237) | Potency (CP238) | Potency (CP268) | Potency (CP269) | Potency (CP286) | Potency (CP325) | Potency (CP329) | Potency (FAB9) | Potency (JCK) | Potency (PC49)

CCN(CC)C(=O)N[C@@H]1C=C2c3cccc4[nH]cc(c34)C[C@H]2N(C)C1
inactive: outcome [1] | Potency [4] | Potency [2] | activity, negative = inhibition ([3]; parasite line A) -22.6% | Potency (CP192) | Potency (CP201) | Potency (CP215) | Potency (CP325) | Potency (FAB9) | Potency (PC49)

C[C@]12CC[C@H]3[C@@H](CC[C@@]45O[C@@H]4C(=O)C(C#N)C[C@]35C)[C@@H]1CC[C@@H]2O (stereo not given in full)
inactive: outcome [1] | Potency [4] | Potency [2] | Potency (CP192) | Potency (CP201) | Potency (CP215) | Potency (CP237) | Potency (CP238) | Potency (CP268) | Potency (CP269) | Potency (CP286) | Potency (CP325) | Potency (CP329) | Potency (FAB9) | Potency (JCK) | Potency (PC49)

CCC/C=C/C=C/C(=O)OC1/C(=C/C(=O)OC)CC2CC(C(C)O)OC(=O)CC(O)CC3CC(OC(C)=O)C(C)(C)C(O)(CC4C/C(=C/C(=O)OC)CC(/C=C\C(C)(C)C1(O)O2)O4)O3 (stereo not given)
active: Potency ([3]; parasite line A) 1580 nM | Potency ([3]; parasite line B) 1780 nM | Potency (ATS189) 891 nM | Potency (C2A) 1260 nM | Potency (CP191) 1120 nM | Potency (CP215) 1690 nM | Potency (CP237) 2820 nM | Potency (CP238) 1000 nM | Potency (CP268) 1350 nM | Potency (CP269) 1510 nM | Potency (CP286) 2240 nM | Potency (CP329) 1900 nM | Potency (FAB9) 2240 nM | Potency (JCK) 3160 nM | Potency (PC49) 1260 nM
inactive: outcome [1] | Potency [2]

C=CC[C@]1(O)CCC2C3CCC4=CCCCC4C3CCC21C (stereo not given in full)
inactive: outcome [1] | Potency [2] | activity, negative = inhibition ([3]; parasite line A) -16.3% | activity, negative = inhibition ([3]; parasite line B) -3.62% | Potency (ATS189) | Potency (C2A) | Potency (CP191) | Potency (CP192) | Potency (CP201) | Potency (CP215) | Potency (CP237) | Potency (CP238) | Potency (CP268) | Potency (CP269) | Potency (CP286) | Potency (CP325) | Potency (CP329) | Potency (FAB9) | Potency (JCK) | Potency (PC49)
